From PubChem
In the library only some 12% were active in any assay of this set; here they are far more common.
WT yeast gro inh: growth inhibition of WT strain, primary screen, mitochondrial fusion inhibitor project, WT and mutant strains, chemical genetic; hit rate 2.1% among 190,000; mitochondrial fusion phenotypic screen; inhibition, % at 10 µM; in the data active = inhibition above about 58%; tested in S. cerevisiae
Arbovirus inh: antivirals against arbovirus infection, primary screen, cell-based, full library, 10K replicate subset; arbovirus infection cell-based antiviral screen; hit rate 0.37% among 200,000; AID 1251, 2008; inhibition, % at 10 µM; in the data active = inhibition above about 30%
Lmaj promast: Leishmania major promastigote growth inhibition, primary screen; hit rate 9% among 200,000; AID 1063, 2008; inhibition, % at 10 µM; Leishmania major promastigotes, resazurin fluorescence viability; in the data active = inhibition above about 50%;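 also: promastigotes grown with compound for 44 hours at 28 °C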
CHOP inh: inhibitors of CHOP promoter induction, primary screen, cell-based, unfolded protein response, luciferase reporter; AID 2732, 2010; inhibition, % at 10 µM; hit rate 3.8% among 220,000; CHO-K1 CHOP-promoter luciferase, tunicamycin-induced, 15-18 h;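 active = compounds that reduced the stress-induced luciferase reporter signal by more than about 70% of percent inhibition, limit read from the data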
A number is an active result; n = inactive; x = no result shown.

SMILES	WT yeast gro inh	Arbovirus inh	Lmaj promast	CHOP inh
COC(=O)c1sc(NC(=O)CSc2nc3cccnc3n2C2CCCCC2)nc1C	n	n	60.8	n
C/C(Cl)=C/Cn1c(SCc2ccc(Cl)cc2)nc2c1c(=O)[nH]c(=O)n2C	n	n	n	n
O=C(Nc1ccc(Cl)cc1C(=O)NCC1CCCO1)c1ccc(Cl)cc1Cl (centres undefined)	n	n	n	n
COc1ccc(-n2ncc3c(NCc4ccco4)ncnc32)cc1	68	n	n	n
Cc1ccc(-n2sc3ccccc3c2=O)cc1S(=O)(=O)N1CCCCC1	94	n	89	n
Cc1nnc(NC(=O)c2sc3ccccc3c2Cl)s1	n	n	n	n
Oc1ccc(N=Nc2c(O)ccc3ccccc23)cc1	98	n	n	92
O=C1CCCCCCC1Sc1ccccc1[N+](=O)[O-] (centres undefined)	n	n	n	83
COc1ccc(C(C(=O)NC(C)(C)C)N(CC2CCCO2)C(=O)CCC(=O)Nc2cc(C)on2)cc1 (centres undefined)	n	n	n	n
Cc1cccc(N2CCC(N3CCN(C4CCCCC4)C(CCO)C3)CC2)c1C (centres undefined)	n	n	88	n
Cn1c(CN2CCCCC2)nc2cc(NC(=O)c3cccc(Br)c3)ccc21	n	n	98	n
COc1ccc2oc(C(=O)OC/C(O)=C(\C#N)c3nc4ccccc4[nH]3)c(C)c2c1	x	x	x	95
COCCn1c(=NC(=O)c2ccc3c(c2)OCO3)c(C#N)cc2c(=O)n3cccc(C)c3nc21	n	n	n	n
Cc1cccc(Nc2nc(N)nc(CCl)n2)c1C	x	x	x	n
CN=c1scc(-c2ccccc2F)n1/N=C/c1ccc[nH]1	n	n	n	98
Cc1cc(C)cc(-n2ccnc2SCC(=O)Nc2ccc3c(c2)OCCO3)c1	n	n	n	84
COc1ccccc1C(=O)N(Cc1nc(-c2ccc(Cl)cc2)no1)C(C)C	n	n	n	75
c1ccc(-c2cc(-c3nc4ccccc4[nH]3)c3ccccc3n2)cc1	60	n	n	n
COc1ccc(/C=N/Nc2ccc(C(F)(F)F)cc2[N+](=O)[O-])cc1O	n	n	n	76
COc1ccc(/C=C2\SC(=S)N(CC(=O)OCC(=O)Nc3ccc(C)cc3Cl)C2=O)cc1	n	n	n	n
CCCCCCn1c(SCC(=O)Nc2cc(C)on2)nc2ccccc2c1=O	n	n	n	74.8
CCOc1cc(CNc2ccccc2)cc(Br)c1OCc1ccc(F)cc1	n	n	n	n
COc1ccccc1N1CCN(S(=O)(=O)c2cccs2)CC1	n	n	54	n
CCOC(=O)c1[nH]c2c(c1-c1ccccc1)C(=O)CC(c1ccc(OCC)cc1)C2 (centres undefined)	n	n	n	n
Clc1ccc(-n2ncc3c(NCc4ccco4)ncnc32)cc1	n	n	n	n
SMILES	WT yeast gro inh	Arbovirus inh	Lmaj promast	CHOP inh
CCN(CCO)C(=O)CC(c1ccccc1)c1cc(Br)ccc1O (centres undefined)	n	n	50.1	n
Cc1cc(C)cc(NC(=O)C(Sc2ncnc3ccccc23)c2ccccc2)c1 (centres undefined)	n	n	57	n
O=c1[nH]c(=O)n(Cc2ccccc2)c2nc(-c3ccco3)cc(C(F)(F)F)c12	n	n	n	70.9
CN1CCN(C(=S)c2cn(Cc3ccccc3F)c3ccccc23)CC1	n	n	n	n
Cc1c(OCc2ccc(C(=O)O)cc2)ccc2c(-c3ccccc3)cc(=O)oc12	x	x	x	n
COC(=O)[C@@]1(Cc2ccc(F)cc2)[C@H]2c3cc(C(=O)N(C)C)n(CCSCCO)c3C[C@H]2CN1C(=O)c1ccccc1	n	n	n	n
CN(C)C(C)(C)C#CCCCCC#CC(C)(C)N(C)C	n	n	n	n
Cc1ccc2c(c1)N(CCC(=O)NCc1cccs1)C(=O)C(C)O2 (centres undefined)	n	n	n	74.2
O=S(=O)(Nc1ccc2oc(-c3ccccc3)nc2c1)c1ccccc1	n	n	n	x
COc1ccc(CN2C(=S)NC(C)(C)CC2(C)O)cc1 (centres undefined)	n	n	n	n
COC(=O)[C@@]1(Cc2ccc(OC)cc2)[C@H]2c3cc(C(=O)N4CCCC4)n(Cc4ccc(OC)c(OC)c4)c3C[C@H]2CN1C(=O)c1ccccc1	n	n	n	n
CCOC(=O)c1cccc(NC(=O)/C=C/c2cccc([N+](=O)[O-])c2)c1	n	n	n	84
Cc1occc1-c1nnc(-c2cc([N+](=O)[O-])cc([N+](=O)[O-])c2)o1	n	n	82	n
N#Cc1ccccc1NC(=O)CSc1nnc(-c2ccc(F)cc2)n1-c1ccccc1	n	n	n	n
Cc1nc2cc(C(F)(F)F)ccc2n1C	n	n	n	n
CCOC(=O)C1CCN(C2CCN(Cc3nc(-c4ccccc4)no3)CC2)CC1	n	n	80	n
Cc1ccc(S(=O)(=O)CC(=O)Nc2ccc(Cl)cn2)cc1	n	n	n	n
CCOc1ccc2c(c1)OC(c1ccc(C)cc1)(C(F)(F)F)NC2=O (centres undefined)	60.5	n	100.3	n
CC1CCCN(c2ncnc3c2cnn3-c2ccccc2)C1 (centres undefined)	n	n	x	n
O=C1/C(=C/c2ccco2)SC(=S)N1C1CCS(=O)(=O)C1 (centres undefined)	n	n	93	n
COc1cc(C)ccc1OCCOCCN(C)Cc1ccccc1	n	n	91	n
CCCCCCCn1ccc(=N)cc1	n	n	n	n
Cc1ccc(C(=O)NCC(=O)N/N=C/c2cccs2)cc1C	n	n	n	n
CCCCCn1c(Sc2nc3ccccc3s2)nc2c1c(=O)[nH]c(=O)n2C	n	n	n	76
COC(=O)c1cc(Nc2cc(C)c3c(O)cccc3n2)cc(C(=O)OC)c1	x	x	x	n
SMILES	WT yeast gro inh	Arbovirus inh	Lmaj promast	CHOP inh
CCCCNC(=O)CC1Nc2ccccc2NC1=O (centres undefined)	n	n	n	n
CN(C)/C=N/N(C)c1ncccc1[N+](=O)[O-]	x	x	x	n
NC(=O)c1ccc(NC(=O)CSC2=Nc3ccccc3C3CC=NN23)cc1 (centres undefined)	n	n	n	n
O=C(Nc1ccc(Cc2ccncc2)cc1)C1CCC(N2C(=O)C3C4C=CC(C5CC45)C3C2=O)CC1 (centres undefined)	n	n	52	n
O=C(COc1cccnc1[N+](=O)[O-])NCc1cccs1	n	n	n	n
COC(=O)[C@@H]1CC[C@H](C)[C@@H](c2ccc(C)cc2)N1C(=O)c1ccc(/C=N/O[C@@H](C)c2cn([C@H](CO)Cc3ccccc3)nn2)cc1	n	n	53	n
O=C(Nc1ccc(Cl)c([N+](=O)[O-])c1)c1ccncc1	n	n	n	n
S=C(NCc1ccco1)Nc1cc(-c2ccccc2)[nH]n1	64	n	n	n
OCCNCc1cc(Br)ccc1OCc1ccc(Cl)cc1Cl	58	n	101	90
Cc1cc(C(=O)OCC(=O)N2CC(C)OC(C)C2)ccc1[N+](=O)[O-] (centres undefined)	n	n	n	n
CC(C)CCN1CCN(Cc2cccn2-c2ccc(Cl)cn2)CC1CCO (centres undefined)	n	n	73.4	n
Cc1ccc(S(=O)OCC(=O)Nc2cc(Cl)ccc2N2CCOCC2)cc1 (centres undefined)	n	n	98.8	n
CC1(C)CC(O)CC(C)(C)N1CC(O)COCCOc1ccc(Br)cc1 (centres undefined)	n	n	n	n
CC(C)(C)c1ccc(S(=O)(=O)N(CCCN2CCOCC2)Cc2cccs2)cc1	n	n	95	n
Oc1c(Cl)cc(Cl)cc1C1=NNC(c2ccc(Cl)cc2)C1 (centres undefined)	n	n	n	n
